From PubChem BioAssay (NCI)
The panel holds about 79,000 compounds, 15% with a hit somewhere; the sample as a whole holds those more often. A number with no mark means an inactive call. Calls of active or inactive are those of the source. No stated cut-off is given here; in the data, active means growth inhibition above about 70%; inactive means the rest.

Key:
[1] = NCI Yeast Anticancer Drug Screen. Data for the rad50 strain (AID 155);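 further: 0% = growth of vehicle-only cultures of the same strain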; conditions: S. cerevisiae rad50 strain growth inhibition; at 50.0 µM; hits give high values
Procedure, shortened: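 DNA repair mutant yeast, compound exposure, growth read-out; inhibition is taken relative to vehicle.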

[2] = NCI Yeast Anticancer Drug Screen. Data for the mec2-1 strain (AID 157); conditions: S. cerevisiae mec2-1 strain, at 50.0 µM, hits give high values
Procedure, shortened: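 Strain: mec2-1 (DNA repair/cell cycle alteration). Compound exposure, then growth measured; inhibition expressed relative to vehicle.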

[3] = NCI Yeast Anticancer Drug Screen. Data for the sgs1 mgt1 strain (AID 161);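 further: 0% = growth of cultures given vehicle only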; conditions: S. cerevisiae sgs1 mgt1 strain, at 50.0 µM, hits give high values
Procedure, shortened: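 Genetically altered yeast, compound exposure, growth inhibition relative to vehicle.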

[4] = NCI Yeast Anticancer Drug Screen. Data for the cln2 rad14 strain (AID 165);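 further: 0% = growth equal to vehicle treated cultures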; conditions: S. cerevisiae cln2 rad14 strain, at 50.0 µM, hits give high values
Procedure, shortened: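 Compounds are applied to the cln2 rad14 yeast strain, and growth is then compared with that of vehicle-treated cultures to give inhibition.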

[5] = NCI Yeast Anticancer Drug Screen. Data for the bub3 strain (AID 167); conditions: S. cerevisiae bub3 mutant strain, at 50.0 µM, hits give high values
Procedure, shortened: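 In this screen, a yeast mutant lacking normal mitotic checkpoint function is challenged with compound. Relative growth versus vehicle gives the inhibition value.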

[6] = NCI Yeast Anticancer Drug Screen. Data for the mlh1 rad18 strain (AID 175); conditions: S. cerevisiae mlh1 rad18 strain growth inhibition; at 50.0 µM; hits give high values
Procedure, shortened: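 Read-out is yeast growth inhibition, calculated against vehicle-only controls. The compound was applied to a strain engineered with DNA damage repair alterations.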

## COc1ccc(-c2cc(-c3ccccc3)nc(-c3cccc([N+](=O)[O-])c3)c2)cc1
[1]
  growth inhibition: -1.6%
[2]
  growth inhibition: -4.4%
[3]
  growth inhibition: 11.4%
[4]
  growth inhibition: -3.75%
[5]
  growth inhibition: 21.2%
[6]
  growth inhibition: 18.4%

## COc1ccc(C(=O)CCN(C)C)cc1
[1]
  growth inhibition: 15.6%
[2]
  growth inhibition: -5.85%
[3]
  growth inhibition: -7.65%
[4]
  growth inhibition: -11.3%
[5]
  growth inhibition: -7.5%
[6]
  growth inhibition: -4.6%

## O=C1OC(Nc2ccccc2)C(Cl)=C1Cl (stereo unspecified)
[1]
  growth inhibition: 38.1%
[2]
  growth inhibition: 13.8%
[3]
  growth inhibition: 22.5%
[4]
  growth inhibition: 20.3%
[5]
  growth inhibition: 6.2%
[6]
  growth inhibition: -0.15%

## CC(C)C(Br)C(=O)N1CCOCC1 (stereo unspecified)
[1]
  growth inhibition: -0.4%
[2]
  growth inhibition: -17.9%
[3]
  growth inhibition: -5.2%
[4]
  growth inhibition: -20.6%
[5]
  growth inhibition: -9.6%
[6]
  growth inhibition: -5.15%

## COc1ccc(CN)cc1
[1]
  growth inhibition: -0.7%
[2]
  growth inhibition: -9.6%
[3]
  growth inhibition: -15.2%
[4]
  growth inhibition: 2.75%
[5]
  growth inhibition: 6.85%
[6]
  growth inhibition: -2.6%

## C=C1C(=O)OC2/C=C(/CO)C3(O)CC(O)C(C)(CC(OC(=O)/C(C)=C/C)C12)O3 (stereo unspecified)
[1]
  growth inhibition: 7.2%
[2]
  growth inhibition: -13.9%
[3]
  growth inhibition: 14.9%
[4]
  growth inhibition: 17.4%
[5]
  growth inhibition: 0.85%
[6]
  growth inhibition: -27.2%

## COc1ccc(-c2c(C#N)c(N)nc(C)c2-c2ccccc2)cc1
[1]
  growth inhibition: -26.4%
[2]
  growth inhibition: -10.8%
[3]
  growth inhibition: -6.85%
[4]
  growth inhibition: -24.6%
[5]
  growth inhibition: -5.65%
[6]
  growth inhibition: 16.9%

## O=C1OC2C(O)C(N(O)c3ccccc3)OC2[C@@H]1O (stereo partly specified)
[1]
  growth inhibition: 1.85%
[2]
  growth inhibition: 17.5%
[3]
  growth inhibition: 21.9%
[4]
  growth inhibition: 9.2%
[5]
  growth inhibition: 21.8%
[6]
  growth inhibition: 15.1%

## Cc1nc(-c2ccccc2)ncc1C(O)CN1CCOCC1 (stereo unspecified)
[1]
  growth inhibition: 12.8%
[2]
  growth inhibition: 11.2%
[3]
  growth inhibition: 17.4%
[4]
  growth inhibition: 13.7%
[5]
  growth inhibition: -23%
[6]
  growth inhibition: 6.95%

## O=C=Nc1ccc(Cl)c(Cl)c1
[1]
  growth inhibition: -19.9%
[2]
  growth inhibition: -29.4%
[3]
  growth inhibition: -43%
[4]
  growth inhibition: -9.1%
[5]
  growth inhibition: -13.7%
[6]
  growth inhibition: -19.1%

## CC1CCN(C(c2ccccc2)c2ccc3ccccc3c2O)CC1 (stereo unspecified)
[1]
  growth inhibition: 51.8%
[2]
  growth inhibition: 42.2%
[3]
  growth inhibition: 55.4%
[4]
  growth inhibition: -6.8%
[5]
  growth inhibition: 33.6%
[6]
  growth inhibition: 75% (active)

## CN(Cc1ccccc1)C(=O)c1cccc(C(=O)N(C)Cc2ccccc2)c1
[1]
  growth inhibition: 9.85%
[2]
  growth inhibition: 22.5%
[3]
  growth inhibition: 19.1%
[4]
  growth inhibition: 13.8%
[5]
  growth inhibition: 21.7%
[6]
  growth inhibition: 17.6%

## CCOC(=O)NC(Nc1ccc(Cl)cn1)(C(F)(F)F)C(F)(F)F
[1]
  growth inhibition: -25.9%
[2]
  growth inhibition: -12.5%
[3]
  growth inhibition: -52.5%
[4]
  growth inhibition: -25.3%
[5]
  growth inhibition: -21.6%
[6]
  growth inhibition: -76.2%

## Cc1cccc(O)c1C(=O)O
[1]
  growth inhibition: -8.15%
[2]
  growth inhibition: -12%
[3]
  growth inhibition: -15.6%
[4]
  growth inhibition: -9.45%
[5]
  growth inhibition: 9.05%
[6]
  growth inhibition: -0.25%

## CC(C)CSC(C)C
[1]
  growth inhibition: -3.6%
[2]
  growth inhibition: -43.4%
[3]
  growth inhibition: -27.6%
[4]
  growth inhibition: -5.25%
[5]
  growth inhibition: -6.9%
[6]
  growth inhibition: -11.1%

## CCCCCCCCCCCCCCCCc1c(C(=O)OC)[nH]c(=S)[nH]c1=O
[1]
  growth inhibition: -49%
[2]
  growth inhibition: -18.2%
[3]
  growth inhibition: -21.9%
[4]
  growth inhibition: -2.8%
[5]
  growth inhibition: -29.1%
[6]
  growth inhibition: -11.3%

## C=C(C)[N+]([O-])=NC
[1]
  growth inhibition: -6.75%
[2]
  growth inhibition: 3.5%
[3]
  growth inhibition: -2.8%
[4]
  growth inhibition: 30.1%
[5]
  growth inhibition: -10.8%
[6]
  growth inhibition: 0.75%

## COC(=O)C1C2C=CC(C1C(=O)O)C1C(Br)=C(Br)C21 (stereo unspecified)
[1]
  growth inhibition: 20.4%
[2]
  growth inhibition: 10.9%
[3]
  growth inhibition: -8.05%
[4]
  growth inhibition: -10.1%
[5]
  growth inhibition: 1.9%
[6]
  growth inhibition: -8.45%

## O=C1CCCC2=C1CC1=C(CCCC1=O)N2c1ccccc1
[1]
  growth inhibition: -28.5%
[2]
  growth inhibition: -20.9%
[3]
  growth inhibition: 8.7%
[4]
  growth inhibition: -0.75%
[5]
  growth inhibition: 12.6%
[6]
  growth inhibition: 12.6%

## CCOP(=O)(Cc1c(C)cc(Br)c2ccccc12)OCC
[1]
  growth inhibition: -2.85%
[2]
  growth inhibition: -13.8%
[3]
  growth inhibition: -0.95%
[4]
  growth inhibition: -32.2%
[5]
  growth inhibition: 5.45%
[6]
  growth inhibition: -9.35%

## Cc1ccc(/C(O)=C/c2nc3ccccc3oc2=O)cc1
[1]
  growth inhibition: 20.2%
[2]
  growth inhibition: 35.4%
[3]
  growth inhibition: -7.5%
[4]
  growth inhibition: -18.7%
[5]
  growth inhibition: 25.9%
[6]
  growth inhibition: 0.85%

## Oc1c(N=Nc2ccccc2)c2ccccc2c2ccc3ccccc3c12
[1]
  growth inhibition: -23.3%
[2]
  growth inhibition: -13.7%
[3]
  growth inhibition: -7.6%
[4]
  growth inhibition: -15.9%
[5]
  growth inhibition: -8.2%
[6]
  growth inhibition: 6.85%

## Nc1cccc(C(F)(F)F)c1N
[1]
  growth inhibition: -13.6%
[2]
  growth inhibition: -15.4%
[3]
  growth inhibition: -6.7%
[4]
  growth inhibition: -24.4%
[5]
  growth inhibition: -13.6%
[6]
  growth inhibition: 8.3%

## O=C(C=C(C(F)(F)F)C(F)(F)F)/C=C/c1ccccc1
[1]
  growth inhibition: 99.5% (active)
[2]
  growth inhibition: 99.7% (active)
[3]
  growth inhibition: 99.5% (active)
[4]
  growth inhibition: 99.5% (active)
[5]
  growth inhibition: 99.3% (active)
[6]
  growth inhibition: 99.4% (active)

## CCCCc1ccc(Nc2nc(SC)c3[nH]cnc3n2)cc1
[1]
  growth inhibition: 0.85%
[2]
  growth inhibition: -17.6%
[3]
  growth inhibition: 28.9%
[4]
  growth inhibition: 16.1%
[5]
  growth inhibition: 29.7%
[6]
  growth inhibition: -37.7%

## CCOC(=O)Sc1nccn1C
[1]
  growth inhibition: 8.05%
[2]
  growth inhibition: -19.2%
[3]
  growth inhibition: 3.25%
[4]
  growth inhibition: -4.7%
[5]
  growth inhibition: -13.2%
[6]
  growth inhibition: -0.45%

## NNC(=O)CC(N)C(N)=O (stereo unspecified)
[1]
  growth inhibition: -4.1%
[2]
  growth inhibition: 3.5%
[3]
  growth inhibition: -3.25%
[4]
  growth inhibition: 13.3%
[5]
  growth inhibition: 27.4%
[6]
  growth inhibition: 16.5%

## CC(=O)Nc1ccc(-c2nnc(SCC(=O)Nc3ccc(C)cc3)o2)cc1
[1]
  growth inhibition: -15%
[2]
  growth inhibition: -5.5%
[3]
  growth inhibition: -5.8%
[4]
  growth inhibition: 8.4%
[5]
  growth inhibition: -13.7%
[6]
  growth inhibition: -38.3%

## Cn1c(=O)sc2ccccc21
[1]
  growth inhibition: 19.4%
[2]
  growth inhibition: -18.2%
[3]
  growth inhibition: 14.3%
[4]
  growth inhibition: 15.1%
[5]
  growth inhibition: -8.8%
[6]
  growth inhibition: 25.6%

## Cc1ccc(S(=O)(=O)CCCCS(=O)(=O)c2ccc(C)cc2)cc1
[1]
  growth inhibition: 1.8%
[2]
  growth inhibition: 4.35%
[3]
  growth inhibition: -7.1%
[4]
  growth inhibition: -62.4%
[5]
  growth inhibition: -27.2%
[6]
  growth inhibition: 2.3%

## Cc1nc2c(cc1C#N)C(Nc1ccc(Cl)cc1)Oc1ccc([N+](=O)[O-])cc1-2 (stereo unspecified)
[1]
  growth inhibition: -4.6%
[2]
  growth inhibition: -12.3%
[3]
  growth inhibition: 0.5%
[4]
  growth inhibition: -32.2%
[5]
  growth inhibition: -36.5%
[6]
  growth inhibition: -7.5%

## NNc1nc(N2CCOCC2)c2[nH]cnc2n1
[1]
  growth inhibition: -1.3%
[2]
  growth inhibition: -5.45%
[3]
  growth inhibition: 14.2%
[4]
  growth inhibition: 4.5%
[5]
  growth inhibition: -9.9%
[6]
  growth inhibition: 4.75%

## CC(=O)CC(=O)c1cc(C(C)=O)c(O)c(C(C)=O)c1
[1]
  growth inhibition: -11.8%
[2]
  growth inhibition: 0.75%
[3]
  growth inhibition: 11%
[4]
  growth inhibition: -3.3%
[5]
  growth inhibition: -11.1%
[6]
  growth inhibition: 7.8%

## Cc1ccc(S(=O)(=O)OCC2C(COS(=O)(=O)c3ccc(C)cc3)C3C4C5C2C2C3C4C52)cc1 (stereo unspecified)
[1]
  growth inhibition: -15.9%
[2]
  growth inhibition: -0.3%
[3]
  growth inhibition: 9.75%
[4]
  growth inhibition: 13.8%
[5]
  growth inhibition: -5.5%
[6]
  growth inhibition: -21.5%

## C1CCC(C(CCCCC(C2CCCCC2)C2CCCCC2)C2CCCCC2)CC1
[1]
  growth inhibition: 46.5%
[2]
  growth inhibition: -3.8%
[3]
  growth inhibition: 27.2%
[4]
  growth inhibition: 16.1%
[5]
  growth inhibition: -0.7%
[6]
  growth inhibition: -2.6%

## CCN(CC)C(N)=Nc1cc2ccccc2c2ccccc12
[1]
  growth inhibition: -16.5%
[2]
  growth inhibition: -22.8%
[3]
  growth inhibition: -16.9%
[4]
  growth inhibition: -45.5%
[5]
  growth inhibition: 8.55%
[6]
  growth inhibition: 5.25%

## OCC(CBr)(CBr)CBr
[1]
  growth inhibition: 2.45%
[2]
  growth inhibition: -2%
[3]
  growth inhibition: 8.25%
[4]
  growth inhibition: 19.3%
[5]
  growth inhibition: 4.45%
[6]
  growth inhibition: -3.85%

## O=C1NC(=S)N/C1=C\c1cccs1
[1]
  growth inhibition: -20.6%
[2]
  growth inhibition: -7.25%
[3]
  growth inhibition: 15.4%
[4]
  growth inhibition: -19.9%
[5]
  growth inhibition: -7.35%
[6]
  growth inhibition: -44.6%

## CCCCCCCCCCCCCCCCOCC(COP(=O)(O)OCC1OC(n2cc(CC)c(=O)[nH]c2=O)CC1O)OC(=O)CCCCCCCCCCCCCCC (stereo unspecified)
[1]
  growth inhibition: -0.45%
[2]
  growth inhibition: -5.55%
[3]
  growth inhibition: 5.25%
[4]
  growth inhibition: 3.15%
[5]
  growth inhibition: -15.1%
[6]
  growth inhibition: -65%

## CCCC(CCC)C(=O)OCC(=O)c1ccc(-c2ccccc2)cc1
[1]
  growth inhibition: -1.4%
[2]
  growth inhibition: -2.6%
[3]
  growth inhibition: 5%
[4]
  growth inhibition: -43.9%
[5]
  growth inhibition: 2.7%
[6]
  growth inhibition: -0.1%

## COC(=O)CC(NC(=O)OCc1ccccc1)C(=O)NC(COC(C)=O)C(=O)NCC(=O)OCc1ccccc1 (stereo unspecified)
[1]
  growth inhibition: 28.4%
[2]
  growth inhibition: 10.4%
[3]
  growth inhibition: 10.3%
[4]
  growth inhibition: 15.6%
[5]
  growth inhibition: 3.2%
[6]
  growth inhibition: 16.4%
